Experimental data taken from PubChem BioAssay.
Results filed as inconclusive are left out. Activity calls are given as the source filed them.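 How the source made its calls, unless noted: active means viability at or under a set limit in both replicates, limit being median viability minus 3 SD (cut at about 48% in these data, passing the limit was not always enough); inconclusive means at or under the limit in just one replicate; inactive means at or above the limit in both replicates.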

Tests used:
[1] = Her2 expression decrease, cell viability multiplex – SKBR3 breast tumor cells, AlphaScreen, ATP viability, primary screen (AID 461;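 active means Her2 level under about 52% in both replicate screens, with viability over 70% of control, limit read from the data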;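 on Her2 level: lower value means less Her2 protein in the cells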;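 on viability: percent of carrier control wells set as 100% viability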); details: SKBR3 Her2 protein level, 18-24 h, measured here: SKBR3 viability, ATP luminescence, at 10 µM
[2] = target: Receptor tyrosine-protein kinase erbB-2 (Homo sapiens) (UniProt P04626); test: as above; details: 18-24 h, at 10 µM, stronger effect = lower value
[3] = reduced viability of SK-BR-3 breast cancer cells – cell-based, 24 h, human, pilot screen (AID 572;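 active means viability at or below 10% of carrier control in both of two separate runs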;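 further: compound exposure lasted between 18 and 24 h rather than exactly 24 h; 100% = carrier-treated control wells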); details: SK-BR-3 viability, CellTiter-Glo luminescence, at 10 µM, stronger effect = lower value
[4] = HUVEC growth inhibition – cell-based, human, primary screen (AID 575;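 active means viability at or below 30% in both replicate assays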;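 further: 100% = median of untreated cell wells with 0.1% DMSO on each plate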); details: HUVEC proliferation, CellTiter-Glo luminescence, 72 h; at 10 µM; stronger effect = lower value
[5] = H69AR cell proliferation blockers – human, duplicate replicates, primary screen (AID 580); details: H69AR lung tumor cells viability, ATP luminescence, 72 h; at 10 µM; stronger effect = lower value;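 further: 100% = mean luminescence of untreated wells and 0% = no signal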
[6] = MRP1 drug-resistance reversers in H69AR cells – cell-based, doxorubicin co-treatment, pilot screen (AID 601;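 active means viability loss from added drug above about 55%, and viability with drug at most 40%, in both replicates, limit read from the data, passing the limit was not always enough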); details: CellTiter-Glo, 72 h, at 10 µM; for differential viability (reversal): stronger effect = higher value
[7] = yeast transport mutant growth inhibition pilot in 384-well plates, post-Golgi transport modulator project (AID 636; in the data active means inhibition above about 31%); details: absorbance 615 nm, about 18 h, stronger effect = higher value
[8] = growth suppression of yeast trafficking mutant, preliminary HTS, modulators of trafficking downstream of Golgi apparatus project, 1536-format plate, OD 615 nm (AID 637; in the data active means inhibition above about 30%); details: yeast transport mutant growth, absorbance 615 nm, 18 h; stronger effect = higher value
[9] = S. cerevisiae growth inhibition in permissive medium (OD615), pilot counter-assay for S. cerevisiae lifespan shortening project, permissive growth control (AID 705;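 active means growth inhibition above 25% in both replicates, a cutoff set 3 SD above the mean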); details: OD615, 24 h, at 10 µM, stronger effect = higher value
[10] = S. cerevisiae growth inhibition in restrictive medium, OD615, pilot screen, restrictive growth control, yeast lifespan reduction project (AID 706;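 active means growth inhibition above a set limit, 3 SD over mean compound inhibition, in both replicates, cut at about 43% in these data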;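 further: modified DeaD lifespan yeast strain shifted to restrictive glucose medium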); details: OD615, 48 h, at 10 µM, stronger effect = higher value
[11] = doxorubicin toxicity protection in MRP-1 cells – H69AR cells, CellTiter-Glo, duplicate, MRP-1 activator project, pilot screen (AID 807;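 active means viability increase at or above a cutoff of the median across tested compounds plus 3 SD, cut at about 8.5% in these data, passing the limit was not always enough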;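 further: compound pretreatment 18-22 h then 72 h combined with doxorubicin; 0% = doxorubicin alone and 100% = vehicle without doxorubicin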); details: H69AR viability with doxorubicin, CellTiter-Glo luminescence; at 10 µM; stronger effect = higher value
[12] = viability of HCT116 without oncogenic beta-catenin – human colon tumor cells, pilot screen (AID 823;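 active means cell viability at or below a set limit in both duplicate runs, the limit being the all-compound median minus 4 SD, cut at about 23% in these data, passing the limit was not always enough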;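 further: 0% = wells killed by 20 µM Hyamine and 100% = untreated DMSO cell wells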); details: HCT116 beta-catenin knockout viability, CellTiter-Glo, 60 h; at 10 µM; stronger effect = lower value
[13] = viability of PTEN-null HCT116 cells – cell-based, HCT116 clonal line, CellTiter-Glo, pilot screen (AID 824;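 active means viability at or below 27.92% in each of two runs, the all-compound median minus 4 SD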;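 further: 0% = 20 µM Hyamine control and 100% = vehicle cell control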); details: HCT116 PTEN-deleted viability, 60 h, at 10 µM, stronger effect = lower value
[14] = RAM pathway blockade in budding yeast – dse1pr::URA3 reporter, 5-FOA selection, pilot screen (AID 869;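 active means inhibition over a set limit, the all-compound mean plus 3 SD, in both replicate runs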;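 further: 0% = DMSO wells with no growth and 100% = 10 µM 1-NA-PP1 with full growth; RAM network block rescues cells from 5-FOA so hits raise OD615 growth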); details: S. cerevisiae dse1pr::URA3 5-FOA growth, OD615, 2 d; at 10 µM; stronger effect = higher value; strain carries analog-sensitive mutant Cbk1 kinase
[15] = RAM signaling pathway blockade in yeast – S. cerevisiae, Pdr1DBD-CYC8 efflux-inhibited sensitized strain, primary screen (AID 1298;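 active means RAM network inhibition above 8.4% in each of two replicates, 3 SD over the compound average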;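 further: 0% = DMSO untreated cells without growth and 100% = 10 µM 1-NA-PP1 full growth; higher means more yeast growth rescued from 5-FOA killing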); details: S. cerevisiae cbk1-as DSE1-URA3 strain, 5-FOA growth OD615, 2 d; at 50 µM; stronger effect = higher value
[16] = H69AR cells + 2 uM doxorubicin, measured here: viability with 2 uM doxorubicin, stronger effect = lower value
[17] = H69AR cells, compound alone cytotoxicity

Receptor tyrosine-protein kinase erbB-2 (Homo sapiens), sequence (P04626 whole entry, looked up): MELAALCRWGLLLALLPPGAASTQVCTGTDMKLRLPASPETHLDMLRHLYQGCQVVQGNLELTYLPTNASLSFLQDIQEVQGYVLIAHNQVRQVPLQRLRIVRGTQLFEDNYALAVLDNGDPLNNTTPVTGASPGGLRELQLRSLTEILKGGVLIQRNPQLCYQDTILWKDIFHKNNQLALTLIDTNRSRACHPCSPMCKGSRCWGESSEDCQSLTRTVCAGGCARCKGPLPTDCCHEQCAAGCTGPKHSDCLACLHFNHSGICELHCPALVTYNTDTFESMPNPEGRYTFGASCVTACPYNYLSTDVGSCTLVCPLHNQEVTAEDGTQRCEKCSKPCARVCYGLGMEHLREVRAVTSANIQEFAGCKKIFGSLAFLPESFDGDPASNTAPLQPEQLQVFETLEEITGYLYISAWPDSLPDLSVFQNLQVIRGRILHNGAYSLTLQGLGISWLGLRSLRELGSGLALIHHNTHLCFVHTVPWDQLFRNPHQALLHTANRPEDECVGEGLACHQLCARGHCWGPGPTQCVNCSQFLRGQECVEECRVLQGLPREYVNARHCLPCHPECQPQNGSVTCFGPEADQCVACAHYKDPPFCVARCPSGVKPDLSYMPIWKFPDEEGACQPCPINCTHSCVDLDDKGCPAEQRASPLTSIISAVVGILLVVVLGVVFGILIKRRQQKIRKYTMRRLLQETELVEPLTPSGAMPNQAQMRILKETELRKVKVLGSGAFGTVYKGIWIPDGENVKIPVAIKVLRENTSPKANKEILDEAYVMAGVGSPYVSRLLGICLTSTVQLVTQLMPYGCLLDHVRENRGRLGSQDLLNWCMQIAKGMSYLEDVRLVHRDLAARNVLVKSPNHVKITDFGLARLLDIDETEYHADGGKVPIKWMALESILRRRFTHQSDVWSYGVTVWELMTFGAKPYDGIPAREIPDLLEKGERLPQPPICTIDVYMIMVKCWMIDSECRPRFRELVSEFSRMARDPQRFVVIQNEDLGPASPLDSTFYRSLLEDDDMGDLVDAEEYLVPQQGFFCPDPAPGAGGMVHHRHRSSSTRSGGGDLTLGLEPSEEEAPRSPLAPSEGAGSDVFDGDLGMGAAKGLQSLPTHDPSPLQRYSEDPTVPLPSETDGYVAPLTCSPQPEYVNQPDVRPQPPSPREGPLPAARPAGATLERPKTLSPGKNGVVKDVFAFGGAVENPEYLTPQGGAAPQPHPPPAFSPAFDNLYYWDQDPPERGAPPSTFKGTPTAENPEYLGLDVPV

| SMILES | viability [1] | Her2 level [2] | viability [3] | viability [4] | viability [5] | differential viability (reversal) ([6]; H69AR cells + 2 uM doxorubicin) | viability [6, 16] | viability [6, 17] | inhibition [7] | inhibition [8] | growth inhibition [9] | growth inhibition [10] | viability increase [11] | viability [12] | viability [13] | inhibition [14] | RAM network inhibition [15] |
| --- | --- | --- | --- | --- | --- | --- | --- | --- | --- | --- | --- | --- | --- | --- | --- | --- | --- |
| O=C(OCCN=C1NS(=O)(=O)c2ccccc21)C1CC(=O)N(c2ccc(Cl)cc2)C1 (centres undefined) | 114% | 99.5% (inactive) | 114% (inactive) | 106% (inactive) | 93.2% (inactive) | 5.78% (inactive) | 87.4% | 93.2% | -3.25% (inactive) | -1.67% (inactive) | 6.61% (inactive) | -8.43% (inactive) | -0.51% (inactive) | 107% (inactive) | 101% (inactive) | 0.695% (inactive) | -0.53% (inactive) |
| CCn1cc(C(=O)N2CCOCC2)c(=O)c2cc(S(=O)(=O)N(C)C3CCCCC3)ccc21 | 84% | 89% (inactive) | 84% (inactive) | 108% (inactive) | 106% (inactive) | 19.7% (inactive) | 86.7% | 106% | 0.26% (inactive) | 0.5% (inactive) | -13.6% (inactive) | -19.3% (inactive) | -1.73% (inactive) | 100% (inactive) | 95.8% (inactive) | 0.85% (inactive) | 2.09% (inactive) |
| Cc1csc(NC(=O)C(Cc2ccccc2)n2cccc2)n1 (centres undefined) | 91.5% | 87% (inactive) | 91.5% (inactive) | 101% (inactive) | 87.6% (inactive) | 5.21% (inactive) | 82.4% | 87.6% | -3.73% (inactive) | 6.56% (inactive) | -13.9% (inactive) | -8.47% (inactive) | -5.96% (inactive) | 73.8% (inactive) | 73.1% (inactive) | 1.32% (inactive) | 6.15% (inactive) |
| O=C(O)C1CCCN(S(=O)(=O)c2ccc(Cl)s2)C1 (centres undefined) | 91% | 124% (inactive) | 91% (inactive) | 102% (inactive) | 93.1% (inactive) | 4.47% (inactive) | 88.6% | 93.1% | -4.8% (inactive) | 0.5% (inactive) | -4.79% (inactive) | 7.83% (inactive) | 0.34% (inactive) | 100% (inactive) | 102% (inactive) | 2.21% (inactive) | 0.99% (inactive) |
| O=C(NCCCN1CCOCC1)c1cc(-c2ccc(O)cc2)on1 | 100% | 87.5% (inactive) | 100% (inactive) | 83.7% (inactive) | 94.8% (inactive) | 5.84% (inactive) | 89% | 94.8% | -6.4% (inactive) | -4% (inactive) | -9.88% (inactive) | -16.8% (inactive) | -6.65% (inactive) | 92.3% (inactive) | 93.7% (inactive) | -0.505% (inactive) | 0.12% (inactive) |
| O=c1c2ccccc2nc(SCc2nc(-c3ccccc3)no2)n1-c1ccc(F)cc1 | 90.5% | 98% (inactive) | 90.5% (inactive) | 79.7% (inactive) | 89.7% (inactive) | -5.78% (inactive) | 95.5% | 89.7% | -5.73% (inactive) | 2.17% (inactive) | 2.33% (inactive) | -3.72% (inactive) | -1.52% (inactive) | 72.2% (inactive) | 68.6% (inactive) | 1.77% (inactive) | 8.86% (inactive) |
| CCN(CC)C(=O)c1ccc(CS(=O)(=O)c2ccc(OC)cc2)o1 | 84.5% | 116% (inactive) | 84.5% (inactive) | 99.2% (inactive) | 87.8% (inactive) | -0.895% (inactive) | 88.7% | 87.8% | 1.54% (inactive) | -6% (inactive) | -6.54% (inactive) | -7.93% (inactive) | -1.02% (inactive) | 97.4% (inactive) | 95.3% (inactive) | 1.96% (inactive) | 3.14% (inactive) |
| CC1CCCN(S(=O)(=O)c2coc(C(N)=O)c2)C1 (centres undefined) | 87.5% | 119% (inactive) | 87.5% (inactive) | 82.6% (inactive) | 94.6% (inactive) | -23.4% (inactive) | 118% | 94.6% | -0.51% (inactive) | 1% (inactive) | -19.2% (inactive) | -4.31% (inactive) | -0.1% (inactive) | 108% (inactive) | 99.5% (inactive) | 1.33% (inactive) | 2.99% (inactive) |
| O=C1c2ccccc2C(Nc2ccc3c(c2)OCCO3)N1Cc1ccc2c(c1)OCO2 (centres undefined) | 91% | 94.5% (inactive) | 91% (inactive) | 64.8% (inactive) | 86.4% (inactive) | -4.04% (inactive) | 90.4% | 86.4% | -5.73% (inactive) | 0.5% (inactive) | -4.37% (inactive) | 8.02% (inactive) | 0.68% (inactive) | 82.2% (inactive) | 72.2% (inactive) | 2.92% (inactive) | 4.31% (inactive) |
| O=C(Nc1cnn(Cc2ccc(Cl)cc2Cl)c1)c1noc2c1CCCC2 | 94.5% | 91.5% (inactive) | 94.5% (inactive) | 71.8% (inactive) | 88.2% (inactive) | 2.57% (inactive) | 85.6% | 88.2% | -0.13% (inactive) | -3.17% (inactive) | 2.94% (inactive) | -1.65% (inactive) | -0.32% (inactive) | 94.7% (inactive) | 82.7% (inactive) | 0.895% (inactive) | 4.07% (inactive) |
| COc1cccc(-c2nnc(NC(=O)c3ccccc3Br)o2)c1 | 87% | 85.5% (inactive) | 87% (inactive) | 71.6% (inactive) | 67% (inactive) | -22.2% (inactive) | 89.2% | 67% | -5.87% (inactive) | 1.33% (inactive) | -13.4% (inactive) | 13.6% (inactive) | -5.12% (inactive) | 71.7% (inactive) | 73.2% (inactive) | 1.46% (inactive) | -2.32% (inactive) |
| CCCCn1c2c(c3ccccc31)CCc1nonc1-2 | 107% | 108% (inactive) | 107% (inactive) | 89.6% (inactive) | 103% (inactive) | -2.16% (inactive) | 105% | 103% | -0.77% (inactive) | -3.67% (inactive) | -8.86% (inactive) | -29.4% (inactive) | 1.75% (inactive) | 80.4% (inactive) | 78.4% (inactive) | 2.28% (inactive) | 2.83% (inactive) |
